# Laboratory results as given in PMC6919601, “Identification of Plasmodium dipeptidyl aminopeptidase allosteric inhibitors by high throughput screening” (PLoS ONE, 2019).
# In all, about 110,000 compounds went through this assay and about 230 (0.21%) showed an effect of 50% or more. For the sample, strong results were picked, then their nearest neighbours and some compounds at random.
# Molecular target: DPAP1 (Plasmodium falciparum, UniProt Q8IIJ9)
# Assay: primary screen, percent inhibition; read by cleavage of a fluorogenic dipeptide substrate; higher = more effect of the substance
# Parameters: species or system P. falciparum D10 trophozoite lysates; single well
# Protocol: HTS was performed in black 384-well plates. The first and last two columns of each plate contained our negative (DMSO) and positive (10 μM JCP410) controls, and the 20 central columns the test compounds at 10 μM. Compounds were first diluted 50-fold into assay buffer (50 mM sodium acetate, 5 mM MgCl2, 10 mM β-mercaptoethanol, and 0.1% CHAPS, pH 5.5) from a 10 mM DMSO stock plates. One microliter of this 200 μM intermediate stock plate was dispensed into the assay plate. […] After 30 min, the reaction was quenched with 20 μL of 0.5 M acetic acid, and the fluorescent intensity measured at 523 nm (λex = 492 nm) using an Analyst HT multimode plate reader (Molecular Devices).
# 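Further: 30 min substrate incubation versus DMSO and 10 µM JCP410 controls.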
# Sequence of DPAP1 (Q8IIJ9 whole entry, looked up): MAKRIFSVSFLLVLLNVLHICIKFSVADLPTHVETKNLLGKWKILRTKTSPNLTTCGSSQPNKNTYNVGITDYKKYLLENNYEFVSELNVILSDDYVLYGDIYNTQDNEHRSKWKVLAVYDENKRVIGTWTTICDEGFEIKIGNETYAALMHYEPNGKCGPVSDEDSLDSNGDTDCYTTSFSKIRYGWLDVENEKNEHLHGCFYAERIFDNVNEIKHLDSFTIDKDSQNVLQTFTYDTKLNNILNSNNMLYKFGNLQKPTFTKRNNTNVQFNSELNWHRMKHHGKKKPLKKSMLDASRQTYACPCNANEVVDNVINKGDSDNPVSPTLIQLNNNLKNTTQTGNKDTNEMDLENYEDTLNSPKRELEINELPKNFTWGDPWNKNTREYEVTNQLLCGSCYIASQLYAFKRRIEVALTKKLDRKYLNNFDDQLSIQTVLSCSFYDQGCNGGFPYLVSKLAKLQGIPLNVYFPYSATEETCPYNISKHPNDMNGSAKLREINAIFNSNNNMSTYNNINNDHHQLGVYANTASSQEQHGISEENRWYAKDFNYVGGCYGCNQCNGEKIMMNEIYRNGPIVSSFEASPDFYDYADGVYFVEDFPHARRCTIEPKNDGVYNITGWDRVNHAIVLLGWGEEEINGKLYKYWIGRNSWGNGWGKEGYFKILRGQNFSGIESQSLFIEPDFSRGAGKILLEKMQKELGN
row,Compound,% Inhibition @ 10 uM [%]
1,Cc1ccc(C2C(C#N)=C(N)SC(N)=C2C#N)o1,47.9
2,O=C(NCC(=O)N1CCOCC1)c1ccccc1,15.6
3,COc1ccc(C2CC(=O)N3CN(CCCc4ccccc4)CSC3=C2C#N)cc1OC (stereo not shown),30.5
4,CC(=O)c1ccc(NC(=O)C(C)Oc2ccccc2C)cc1 (stereo not shown),-5.92
5,C=CCc1cc(/C=C2/NC(=O)N(Cc3ccccc3F)C2=O)cc(OC)c1O,-2.63
6,Cc1ccc(CNC(=O)c2noc3c2COc2ccccc2-3)cc1,72.8
7,Cc1ccc(CNC(=O)c2cc3c(s2)-c2ccccc2S(=O)(=O)C3)cc1,-0.72
8,Cc1cc(C)n(CC(O)Cn2c3ccccc3c3ccccc32)c(=O)n1 (stereo not shown),80.2
9,O=C(NCc1ccc(F)cc1)c1noc2c1CCc1ccccc1-2,-9.28
10,CCOc1ccc2c3c(c(=O)oc2c1)CCC3,-3.38
11,Nc1nnc(-c2ccc([N+](=O)[O-])cc2)s1,-0.0369
12,Cc1nnc(NC(=O)CSc2nnc(CNC(=O)COc3ccc(Cl)cc3)o2)s1,-5.27
13,CC(=O)Nc1ccc(Nc2nc(-c3c(C)nc4cc(C)ccn34)cs2)cc1,25.6
14,Sc1nc(-c2ccc3c(c2)OCO3)cn1-c1cccc(Cl)c1,19.5
15,CCCN1C(=O)c2n[nH]c(C)c2C1c1cccnc1 (stereo not shown),-4.67
16,COc1ccc(Br)cc1C1CC(=O)N2CN(Cc3ccccc3)CSC2=C1C#N (stereo not shown),60.8
17,O=C(NC1CCCCC1)C1CC(c2ccccc2F)=NO1 (stereo not shown),7.39
18,N#CC1=C2SCN(Cc3ccco3)CN2C(=O)CC1c1cccs1 (stereo not shown),47.7
19,CC12CC3CC(C)(C1)CC(OCCNC(=O)c1noc4c1COc1ccccc1-4)(C3)C2,49
20,CCOC(=O)/C=C(\C)N1N=C2c3ccc(OC)cc3CCC2C1c1cccc(F)c1 (stereo not shown),73.1
21,COc1ccc(C(=O)CCC(=O)NC2=NCCS2)cc1,-3.21
22,N#CC1=C(N)SC(N)=C(C#N)C1c1cccs1,40.6
23,O=C(CC1(O)C(=O)Nc2ccc(Br)cc21)c1ccc2ccccc2c1 (stereo not shown),4.03
24,CNC(=S)N(CCc1c(C)[nH]c2ccc(Cl)cc12)Cc1ccccn1,-4.14
25,CCC1CCc2c(sc(N)c2C#N)C1 (stereo not shown),11.8

row,Compound,% Inhibition @ 10 uM [%]
1,Cc1ccnc(NC(=O)c2ccc(-c3ccccc3)s2)c1,4.4
2,O=C(Cn1ncc2c3ccccc3nc-2c1O)N1CCC(c2ccccc2)C1 (stereo not shown),2.36
3,CCOC(=O)N1CCC(NS(=O)(=O)c2c(C)nc3scc(C)n3c2=O)CC1,-8.17
4,C=C(C)Cn1c(C(C)NC(=O)CCC)nc2ccccc21 (stereo not shown),1.41
5,CC(NC(=O)c1cccs1)c1cc2c(cc1Cl)OCCCO2 (stereo not shown),-1.28
6,CCSc1nc(N)c(C#N)c(CC)c1C#N,23.3
7,O=C(NCc1ccc2c(c1)OCO2)c1noc2c1COc1ccccc1-2,73.5
8,CC(=O)NS(=O)(=O)c1ccc(NC(=O)COc2ccc(C)cc2)cc1,-0.473
9,CC1(C)Cc2c(sc3[nH]c(=S)[nH]c(=S)c23)CO1,15
10,COc1ccccc1NC(=O)/C=C\C(=O)O,1.63
11,COc1ccc(Br)cc1C1CC(=O)N2CN(Cc3ccco3)CSC2=C1C#N (stereo not shown),60.5
12,O=C1C(Sc2ccccc2)=C(O)c2cccc3cccc1c23,68.7
13,CCc1ccc(C2CC(=O)N3CN(Cc4ccco4)CSC3=C2C#N)cc1 (stereo not shown),33.6
14,Sc1nnc2c(n1)[nH]c1ccccc12,38
15,CCOC(=O)/C=C(\C)N1N=C2c3cc(OC)ccc3CCC2C1c1ccc(F)cc1 (stereo not shown),6.33
16,CC(=O)c1c(S)nc(-c2ccccc2)nc1N1CCN(Cc2ccccc2)CC1,29.2
17,N#Cc1c(C(F)(F)F)cc(-c2cccs2)nc1SCC(=O)Nc1ccccn1,2.44
18,Oc1cc(-c2ccccc2)nc2nc(Cc3ccccc3)nn12,0.795
19,CC1=C(C(=O)Nc2ccc(Br)cn2)C(c2ccccc2C)C2=C(O)CCCC2=N1 (stereo not shown),2.7
20,O=C(NCc1ccco1)c1ccc(CN2CC(=O)N3CCCCC3C2=O)cc1 (stereo not shown),3.7
21,OC(COc1cccc2ccccc12)CN1CCN(CC(O)COc2cccc3ccccc23)CC1 (stereo not shown),51.4
22,CN1C(=O)c2ccccc2C(C(=O)NCCN2CCc3ccccc3C2)C1c1cn(C)c2ccccc12 (stereo not shown),-7.27
23,O=C1NC(=S)NC(=O)C1=Cc1ccccc1OCCO,-6.17
24,CCOc1ccc(-c2nn3c(-c4cc(OC)c(OC)c(OC)c4)nnc3s2)cc1,56.2
